From PubChem BioAssay (NCI) come the findings set out here.

Compounds without any hit were thinned out: in the full panel of roughly 83,000, 20% have a hit.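 For each line, cells grew in 96-well plates with the test compound present at a single concentration for 48 hours.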 Calls of active or inactive are those of the source. The calls were made as follows: active = growth percent below 10; inactive = the rest.

In the first assay the test system is SK-OV-3 ovarian. Put plainly: NCI-60 one-dose screen, 48 h (100 = growth as untreated, 0 = no growth, -100 = all killed). The note with it: 1 µM.
As for `CC/C(=C(/c1ccc(O)cc1)c1ccc(OCCN(C)C(=O)COCCOCCNC(=O)c2ccc3c(c2)CN([C@@H]2CCC(=O)NC2=O)C3=O)cc1)c1ccccc1`, the growth is 91.1% (inactive).
Turning to `CC/C(=C(/c1ccc(O)cc1)c1ccc(OCCN(C)C(=O)CCOCCNC(=O)Cc2ccc3c(c2)CN([C@@H]2CCC(=O)NC2=O)C3=O)cc1)c1ccccc1`, the growth was 88.7% (inactive).
On to `CC/C(=C(/c1ccc(O)cc1)c1ccc(OCCN(C)C(=O)COCCOCCNC(=O)Cc2ccc3c(c2)CN([C@@H]2CCC(=O)NC2=O)C3=O)cc1)c1ccccc1`, for which the growth was 86.1% (inactive).
For the compound `CC/C(=C(\c1ccc(O)cc1)c1ccc(OCCNC)cc1)c1ccccc1`, the growth is 84.4% (inactive).
As to `CC/C(=C(\c1ccc(O)cc1)c1ccc(OCCN(C)C(=O)CCOCCNC(=O)c2ccc3c(c2)CN([C@@H]2CCC(=O)NC2=O)C3=O)cc1)c1ccccc1`, the growth is 82.7% (inactive).
Still for that read-out and setting: next, `CC/C(=C(\c1ccc(O)cc1)c1ccc(OCCN(C)C(=O)COCCNC(=O)Cc2ccc3c(c2)CN([C@@H]2CCC(=O)NC2=O)C3=O)cc1)c1ccccc1`: 81% (inactive).

The same assay, now with this note: 10 µM.
With `CC/C(=C(/c1ccc(O)cc1)c1ccc(OCCN(C)C(=O)COCCOCCNC(=O)c2ccc3c(c2)CN([C@@H]2CCC(=O)NC2=O)C3=O)cc1)c1ccccc1`, the growth was 92.8% (inactive).
The same measure, in the same setting: the result for `CC/C(=C(/c1ccc(O)cc1)c1ccc(OCCN(C)C(=O)CCOCCNC(=O)Cc2ccc3c(c2)CN([C@@H]2CCC(=O)NC2=O)C3=O)cc1)c1ccccc1` reads 79.6% (inactive); that for `CC/C(=C(/c1ccc(O)cc1)c1ccc(OCCN(C)C(=O)COCCOCCNC(=O)Cc2ccc3c(c2)CN([C@@H]2CCC(=O)NC2=O)C3=O)cc1)c1ccccc1`, 71.6% (inactive).
Same read-out and setting: next, `CC/C(=C(\c1ccc(O)cc1)c1ccc(OCCNC)cc1)c1ccccc1`: 92.7% (inactive).
Same read-out and setting: the result for `CC/C(=C(\c1ccc(O)cc1)c1ccc(OCCN(C)C(=O)CCOCCNC(=O)c2ccc3c(c2)CN([C@@H]2CCC(=O)NC2=O)C3=O)cc1)c1ccccc1` reads 87.9% (inactive); that for `CC/C(=C(\c1ccc(O)cc1)c1ccc(OCCN(C)C(=O)COCCNC(=O)Cc2ccc3c(c2)CN([C@@H]2CCC(=O)NC2=O)C3=O)cc1)c1ccccc1`, 57.8% (inactive).

Still in this assay, the particulars now being: 10 µM unless noted.
As to `O=C(Nc1ccc(S(=O)(=O)N2CCCCC2)cc1)C(Cl)Cl`, the growth is 118% (inactive).
As for `O=C(c1ccc(Cl)cc1)C1[C@H](c2ccccc2Cl)[C@@H](c2ccccc2)NC12C(=O)Nc1ccccc12` (stereo partly drawn), the growth is 23.1% (inactive).
On the same count and under the same terms, the result for `O=C(c1ccc(O)cc1)C1[C@H](c2ccc(Cl)cc2)[C@@H](c2ccccc2)NC12C(=O)Nc1ccccc12` (stereo partly drawn) reads 43.7% (inactive); that for `Cc1ccc2nc(SCc3ccccc3F)n(-c3ccccc3)c(=O)c2c1`, 118% (inactive).
Still for that read-out and setting: next, `CCCCNc1ccc2c3c(cccc13)C(=O)N(NCC(O)COc1ccc3c(C)cc(=O)oc3c1)C2=O` (stereo not drawn): 99.4% (inactive); `c1n[nH]cc1-c1nc2ccc3[nH]ncc3c2c2c1CC1(CC2)COC1`: 21.7% (inactive).
On the same count and under the same terms, the result for `CCN1CCN(Cc2ccc(C(=O)Nc3cccc(Nc4ccc5c(OC)cccc5n4)c3)cc2C(F)(F)F)CC1` reads -8.33% (active); that for `O=C(NN1C(=O)/C(=C/C=C/c2ccc([N+](=O)[O-])o2)SC1=S)c1ccc([N+](=O)[O-])cc1`, -100% (active); that for `C=CCn1c(O)c(N=Nc2nc(-c3cc4ccccc4oc3=O)cs2)c2ccccc21`, 112% (inactive).
As to `CCCCCCCCCCCCCCCCCC(=O)Nc1ccc(OC)cc1`, the growth was 115% (inactive).
The same measure, in the same setting: the result for `Cn1cc(-c2cc(N)n3nc(-c4c[nH]c5ccc(Cl)cc45)cc3n2)c2cc(Br)cnc21` reads 65.1% (inactive); that for `COC(=O)c1ccc(-c2c(-c3ccccc3)c(F)c3oc(C(=O)OC)c(N)c3c2-c2ccccc2)cc1`, 98.7% (inactive).
Take `COc1ccc(-c2nc3ccccc3n2CC(=O)N=Nc2c(O)[nH]c3ccc(Br)cc23)cc1`: the growth was 96.8% (inactive).
As for `O=C(N/N=C/c1c[nH]c2ccccc12)Nc1ccccc1Cl`, the growth was 15.4% (inactive).
For the compound `COc1ccc(CCC2NCCc3c(Br)c4c(c(OC)c32)OCO4)cc1` (stereo not drawn), the growth was 28.8% (inactive).
Take `CN(C)c1nc(NCCNS(=O)(=O)c2ccc(C(=O)/C=C/c3ccc(Cl)cc3)cc2)nc(N2CCOCC2)n1`: the growth is 73.9% (inactive).
Turning to `COc1ccccc1NC(=O)N/N=C/c1c[nH]c2ccccc12`, the growth was 26.2% (inactive).
For `O=C1/C(=C/c2cnc(-c3ccccc3)s2)SC(=S)N1Cc1ccc2c(c1)OCO2`, the growth was 35.6% (inactive).
Still for that read-out and setting: next, `N#CC1=C(c2cccs2)Nc2c(c(-c3ccccc3)nn2-c2ccccc2)C12C(=O)Nc1ccccc12` (stereo not drawn): 28.4% (inactive).
Take `COc1ccc2[nH]c(=O)cc(-n3ncc(C(=O)/C=C/c4cc(OC)c(OC)c(OC)c4)c3C)c2c1`: the growth was 6.3% (active).
On the same count and under the same terms, the result for `C[C@H](NC(=O)c1ccc2c(-c3ccc(C(F)(F)F)cc3)cccc2c1)c1ccccn1` reads 64% (inactive); that for `Cn1cc(Nc2ncnc(-c3ccc(N4CCCC4)c(C#N)c3)n2)cn1`, 76.4% (inactive).
Take `CCCCCCCCc1cccc(CC(=O)Nc2ccc(C)cc2C(=O)O)c1`: the growth is 89.2% [25 µM] (inactive).
As for `O=C1CCC(N2C(=O)c3cccc(NCCCCCC(=O)N4CCN(c5ccc6nc7c(nc6c5C(F)(F)F)C(=O)c5ncccc5C7=O)CC4)c3C2=O)C(=O)N1` (stereo not drawn), the growth is -66.9% (active).
The same measure, in the same setting: next, `CN1C(=O)/C(=C\C(=O)c2cc3ccccc3oc2=O)c2ccccc21`: 80.8% (inactive); `Cc1ccc2nc(NC(=O)Nc3cccc(Cl)c3)sc2c1`: 102% (inactive); `O=C1Nc2ccccc2/C1=C\c1ccc(OCC(=O)c2ccc(Br)cc2)cc1`: 101% (inactive).
`COc1ccc2[nH]cc(-c3cc(N)n4nc(-c5c[nH]c6ccccc56)cc4n3)c2c1`: the growth is 3.49% (active).
Still for that read-out and setting: the result for `Cn1cc(-c2cc(N)n3nc(-c4c[nH]c5ccc(Cl)cc45)cc3n2)c2cccnc21` reads -73.5% (active).
For `Cc1ccc(-c2cc(C(=O)N=Nc3c(O)[nH]c4ccc(F)cc34)c3ccccc3n2)cc1`, the growth is 94.3% (inactive).
Still for that read-out and setting: next, `O=C(NN1C(=O)/C(=C/C=C/c2ccc([N+](=O)[O-])o2)SC1=S)c1ccncc1`: -99% (active).
